38 molecules from PubChem BioAssay AID720526 (National Center for Advancing Translational Sciences (NCATS), 2013) can be followed below.

Records with an inconclusive call do not appear. The source made the active and inactive calls. The call rests on the fitted dose curve; in most records, active means well fitted activation curve with a large enough effect; inconclusive means small, poorly fitted or top-dose-only effect; inactive means no such curve, though single readings can be large or run the other way.
Potency means the concentration at half of the fitted maximal effect.

The nature of this experiment: qHTS Assay for NPC1 Promoter Activators: Hit Validation Using Renila Luciferase Read-Out for NPC1. On activity change, positive = activation: % of control where 0% means no effect. The settings on record: Huh7 NPC1 promoter-luciferase reporter, luminescence, 24 h; series mostly up to 76.9 µM; activity change, positive = activation: at the top concentration. In short, it runs like this: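 Huh7 cells stably carrying NPC promoter-luciferase reporter, exposed to compound for 24 h at 37 deg C. Luminescence read 10 min after adding luciferase detection reagent at room temperature.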
In general terms: Quantitative high-throughput screening tests each substance at several concentrations.
As to `CN(C)C(CNC(=O)CNC(=O)c1ccc2ccccc2c1)c1ccccc1` (stereo not drawn), the “activity change, positive = activation” value was 11.3% (inactive). Take `Cc1ccc(NC(=O)COC(=O)C2C3CC4OC(=O)C2C4C3)cc1Cl` (stereo not drawn): the “activity change, positive = activation” value was -9.24% (inactive). `OCCC1CN(Cc2nc3ccccc3s2)CCN1C1CCCC1` (stereo not drawn): the “activity change, positive = activation” value was -7.98% (inactive).

As for `COCCNC(=O)Cn1nc(-c2ccccc2)c2ccccc2c1=O`, the “activity change, positive = activation” value was 1.18% (inactive). Consider `O=C(CN1C(=O)COc2ccc(Cl)cc21)NCC1CCCO1` (stereo not drawn), for which the “activity change, positive = activation” value was 2.71% (inactive). On to `Cc1nc(-c2ccccn2)sc1C(=O)Nc1ccc(F)cc1F`, for which the “activity change, positive = activation” value was -4.57% (inactive). On to `Nc1nc(SCCO)[nH]c(=O)c1NC(=O)c1ccco1`, for which the “activity change, positive = activation” value was 10% (inactive).

On to `O=C(NC1CCCC1)C(c1ccc(F)cc1)N(C(=O)c1csnn1)c1ccccc1` (stereo not drawn), for which the “activity change, positive = activation” value was 9.81% (inactive). With `Cc1ccc(NC(=O)c2ncc(Cl)c(Cl)c2Cl)cc1C`, the “activity change, positive = activation” value was -39.1% (inactive). As to `Cc1noc(/C=C/N(C)C)c1S(=O)(=O)N1CCCC(C(=O)N2CCCCC2)C1` (stereo not drawn), the “activity change, positive = activation” value was 10.9% (inactive). The same measure, in the same setting: under `CC(=O)NC(=S)Nc1ccc2oc(-c3cc(F)c(F)cc3Cl)nc2c1` stands 4.45% (inactive); under `CN(C)/C=N/c1c(C#N)cnn1-c1nc2ccccc2s1`, -0.131% (inactive). With `Cn1c(SCc2ccccc2)nnc1-c1cnccn1`, the “activity change, positive = activation” value was -19.9% (inactive). As to `O=C(NCCc1ccccc1)c1cc2ncc(Br)cn2n1`, the “activity change, positive = activation” value is -3.26% (inactive). The same measure, in the same setting: next, `Cc1cc(C)c2c(N)c(C(=O)Nc3ccc([N+](=O)[O-])cc3)sc2n1`: -16.2% (inactive). `COC(=O)c1ccccc1NC(=O)c1ccc(-c2ccc(Br)cc2)o1`: the “activity change, positive = activation” value was -9.22% (inactive).

For the molecule `COc1ccccc1CNC(=O)COc1ccc(C)cc1`, the “activity change, positive = activation” value was 8.49% (inactive). As for `COc1ccc(C(=O)OCC(=O)N2CCCC2=O)c(OC)c1`, the “activity change, positive = activation” value was -4.88% (inactive). Take `COCc1cc(C)nc(N/N=C/c2ccc(-c3ccc(Cl)cc3[N+](=O)[O-])o2)c1C#N`: the “activity change, positive = activation” value was 14.9% (inactive).

As for `COc1cccc(CNC(=O)CN(c2cc(C)cc(C)c2)S(=O)(=O)c2c(C)noc2C)c1`, the “activity change, positive = activation” value is 7.09% (inactive). For `NNC(=O)c1cccc(S(=O)(=O)Nc2cc(Cl)ccc2Cl)c1`, the “activity change, positive = activation” value is 16.5% (inactive). `Nc1ccc(C(=O)Nc2ccccc2N)cc1`: the Potency was 16.4 µM (active). Still for that read-out and setting: next, `N#C/C(=C\c1ccc[nH]1)C(=O)Nc1ccccc1Cl`: 23.2 µM (active). As for `O=C(C[N+]1(CC#Cc2ccccc2)CCCCC1)c1ccccc1`, the “activity change, positive = activation” value was 6.02% (inactive).

For the molecule `CC(Sc1ncnc2c1cnn2-c1ccccc1)C(=O)Nc1ccc(N2CCOCC2)cc1` (stereo not drawn), the “activity change, positive = activation” value is -18% (inactive). On to `CCc1cc(C(=O)Nc2ccccc2)cs1`, for which the “activity change, positive = activation” value was -45.1% (inactive). With `CCOC(=O)C1(Cc2cccc(Cl)c2)CCCN(C(=O)CCSC)C1` (stereo not drawn), the “activity change, positive = activation” value is -3% (inactive). On the same count and under the same terms, under `C=CCOC(=O)N1CCN(c2cccc(C(F)(F)F)c2)CC1` stands -3.15% (inactive); under `Cc1ccc(S(=O)(=O)/N=C2\C=C(Nc3cccc(C(=O)O)c3)C(=O)c3ccccc32)cc1`, -88% (inactive). Consider `O=C(O)C1=CC[C@@H](c2ccc(Cl)cc2)N(S(=O)(=O)c2ccc(Cl)cc2)[C@H]1c1ccccc1`, for which the Potency is 14.6 µM (active). Take `O=C(CSc1nnc(-c2ccccc2)o1)Nc1ccccc1F`: the “activity change, positive = activation” value is -0.801% (inactive). On to `O=C(CSc1nnc(-c2ccccn2)o1)Nc1ccccc1Cl`, for which the “activity change, positive = activation” value is -7.37% (inactive). Still for that read-out and setting: under `O=C(CCCOc1ccc(Cl)cc1)N1CCCCC1` stands -10.6% (inactive). As for `O=C(NCCc1c[nH]c2ccccc12)C(=O)NCC(c1ccco1)N1CCN(c2ccccc2F)CC1` (stereo not drawn), the “activity change, positive = activation” value is -31.8% (inactive).

In the case of `COc1ccc(C(c2nnnn2CCc2ccccc2)N2CCN(C3CCCC3)CC2)cc1` (stereo not drawn), the Potency was 13 µM (active).

For `Cc1ccc(S(=O)(=O)/N=C(/Nc2ccccn2)c2ccc(Cl)cc2)cc1`, the Potency is 11.6 µM (active). With `CC(C)(C)C(=O)N/C(N)=N/c1nc2ccccc2o1`, the “activity change, positive = activation” value is -60.7% (inactive).

In the case of `COc1cccc(C(C(=O)NC2CCCC2)N(CCC(C)C)C(=O)CCC(=O)Nc2cc(C)on2)c1` (stereo not drawn), the “activity change, positive = activation” value is 22% (inactive).
